The source of these data is PubChem BioAssay (NCI).

Molecules are shown by their SMILES. This is part of a sample that, as a whole, favours compounds with a hit. Of some 83,000 tested, about 20% had one in any assay.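 Results are percent growth after 48 hours of single-concentration exposure. 100 means growth as in untreated cells, lower positive values show inhibition; negative values down to -100 show cell death.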 Values without a mark were called inactive. Activity calls are given as the source filed them. Rule for the calls: active = growth percent below 10; inactive = the rest.

This experiment has as its system HL-60(TB) leukemia. Briefly: NCI-60 one-dose screen, 48 h (100 = growth as untreated, 0 = no growth, -100 = all killed). Particulars: 10 µM unless noted.
On to `O=C1c2ccccc2C2N1CCC1CCc3ccccc3N12` (stereo not given), for which the growth is 104%.
In the case of `COc1cc(/C=N\NC(=O)CN2CCN(c3cc4c(cc3F)c(=O)c(C(=O)N/N=C/c3cc(OC)c(OC)c(OC)c3)cn4C3CC3)CC2)cc(OC)c1OC`, the growth was -10.2% (active).
Then `N#Cc1ccc(NC(=O)Nc2ccc(Cc3ccc(NC(=O)Nc4ccc(C#N)cc4)cc3)cc2)cc1`, with 22.4%; and `CC(C)(C)n1cc(-c2ccnc(NCCNS(=O)(=O)c3ccc(Cl)cc3)c2)c(-c2cccc(O)c2)n1`, with 39.4%.
Then `COC(=O)c1cc(Cl)cc([N+](=O)[O-])c1O`, with 18.8%; and `CC([C@H]1CCC2C3CCC4C(=O)C(NC=O)=CC[C@]4(C)C3CC[C@@]21C)N(C)C` (stereo not given in full), with 1.54% (active); and `c1ccc2cc(C[n+]3ccn(CCCCCCCn4cc[n+](Cc5ccc6ccccc6c5)c4)c3)ccc2c1`, with 32.9%.
With `CN(C)CC1C(=O)O[C@H]2[C@H]1CC/C(COC(=O)NCc1ccc(Cn3c(=O)sn(CCCI)c3=O)cc1)=C\CC[C@@]1(C)O[C@@H]21` (stereo not given in full) the figure was -36.5% (active).
As for `CCOC(=O)C1=C(c2ccccc2)N=C2SC=C(c3ccc(Cl)cc3)N2C1c1ccc(Cl)cc1` (stereo not given), the growth is 52.6%.
Consider `COc1cc2nc(NC3CCC3)nc(NC3CCN(C(C)C)CC3)c2cc1OC`, for which the growth was 4.58% (active).
As to `COc1ccc(N=C2NN=C(c3c[nH]c4ccccc34)CS2)cc1OC`, the growth was 47%.
With `OCC1OC(n2ccc3c(NO)ncnc32)C(O)C1O` (stereo not given) the figure was -35.1% (active).
On to `C[N+](C)(C)CC(=O)N/N=C\c1ccco1`, for which the growth was 53%.
With `Cc1cc2ccccc2c(O)c1C#N` the figure was 89.6%; with `CC(=O)O.[In]`, 93.4%; with `Cc1ncc(C(=O)Nc2ccc(CN3CCN(C)CC3)c(C(F)(F)F)c2)cc1C#Cc1cnc2cccnn12`, -28.2% (active).
With `Cc1cc(C2(c3ccc(O)c(C)c3)OS(=O)(=O)c3ccccc32)ccc1O` the figure was 79%; with `CN1CCN(Cc2ccc(NC(=O)c3cncc(C#Cc4cncc5ncccc45)c3)cc2C(F)(F)F)CC1`, -3.29% (active); with `C[n+]1ccc(C#N)c2ccccc21`, 70.3%.
With `O=C(Nc1ccc(Oc2ccc(Nc3nc4ccccc4s3)cc2)cc1)Nc1ccc(Cl)c(C(F)(F)F)c1` the figure was -19.3% (active); with `COc1ccc(Nc2ncccc2NC(=O)c2cn(Cc3cccc(Oc4ccccc4)c3)nn2)cc1OC`, 55.8%.
`CCOC(=O)C#Cc1c(C(=O)OCC)nnn1[C@@H]1O[C@H](COC)[C@@H](OC)[C@H]1OC`: the growth is 47.5%.
For `CC(=O)Oc1ccc(C2OC(c3ccc4ccccc4c3OC(C)=O)=NN2C(C)=O)c(OC(C)=O)c1` (stereo not given), the growth was -30.7% (active).
With `CC(=O)Nc1ccc2c(c1)/C(=C\C=C/c1ccc([N+](C)(C)C)cc1)c1ccccc1-2` the figure was 43.7%; with `C=CCCCCCCCCCOC(C)=O`, 120%.
With `COc1cccc(-c2cnco2)c1OCc1c(C)c(COc2c(OC)cccc2-c2cnco2)c(C)c(COc2c(OC)cccc2-c2cnco2)c1C` the figure was 76.4%.
Then `CCN1C(=S)N(CC)C2C1NC(=S)N2/N=C/C=C/c1ccccc1` (stereo not given), with -22.2% (active); and `O=c1oc2ccccc2cc1-c1nn(-c2ccccc2)cc1/C=N/Nc1nc(-c2ccccc2)c(N=Nc2ccccc2)s1`, with 58.1%; and `COc1ccc(C(=O)c2sc3nc(-c4cccs4)ccc3c2N)cc1OC`, with 23.3%.
As for `CCSc1ncc(Br)c(Sc2nc(N)nc3nc[nH]c23)n1`, the growth was 87.8%.
Consider `C[C@]12O[C@H]1[C@H](O)c1c(cc(O)c3c1C(=O)c1cccc(O)c1-3)C2=O`, for which the growth is 100%.
For the compound `CCn1cc(-c2ccnc(NCCNS(=O)(=O)c3ccc(Br)cc3)c2)c(-c2cccc(OC)c2)n1`, the growth is 81.4%.
With `CS(=O)CCCCCN=C=S` (stereo not given) the figure was -33.9% (active); with `COc1cc(C(=O)/C=C/c2cccnc2Nc2ccccc2)cc(OC)c1OC`, -31.2% (active).
Turning to `CCCCCCCCCCCCCCCCC(=O)O.CCCCCCCCCCCCCCCCCC(=O)O.CCCCCCCCCCCCCCCCCC(=O)O.CCCCCCCCCCCCCCCCCC(=O)O.CCCCCCCCCCCCCCCCCC(=O)O.CO[CH-]OC12COC1CC(O)C1(C)C(O)C(OC(C)O)C3=C(C)C(OC(=O)C(O)C([NH-])c4ccccc4)CC(O)(C(OC(=O)c4ccccc4)C21)C3(C)C.[Cu+].[Zn].[Zn].[Zn].[Zn].[Zn]` (stereo not given), the growth was -3.29% (active).
As to `CCc1c(C(=O)N[C@@H](C(=O)OCc2ccccc2)C(C)O)[nH]c2ccc(Cl)cc12` (stereo not given in full), the growth is 122%.
Then `CCCCCCCCCCC(=O)CCCCCCCCCC`, with 95.4%.
Then `O=C(Oc1ccc(Cl)cc1[N+](=O)[O-])Oc1ccc(Cl)cc1[N+](=O)[O-]`, with 95.7%; and `COc1ccc(-c2nn(-c3cccc(NC(=O)Nc4ccc(Cl)c(C(F)(F)F)c4)c3)cc2-c2ccncc2)cc1Cl`, with -11.3% (active).
With `C/C(=C(\c1ccc(OCCN2CCCCCC2)cc1)c1ccc(OC(=O)Cc2ccccc2)cc1)c1ccc(Cl)cc1` the figure was -60% (active).
